Measurements published in ChEMBL document CHEMBL4513216, “Probing the Open Global Health Chemical Diversity Library for Multistage-Active Starting Points for Next-Generation Antimalarials” (ACS Infect Dis, 2020).
Screen size: about 69,000 compounds; about 8,600 (12%) showed an effect of 50% or more. The list comes from a sample in which strong results are over-represented; it also holds similar structures and randomly drawn compounds.

tested on: Plasmodium berghei; assay: Screen against P. berghei liver stage (PbLuc), transformed with Luciferase, at 10uM; type: functional, HepG2; conditions: tested at 10 uM

| SMILES | INHIBITION |
| --- | --- |
| CCCC(=O)NC1CCCN(Cc2cccs2)C1 (centres undefined) | 7.24% |
| Cc1cnn(CC(C)NCc2cccnc2)c1 (centres undefined) | -3% |
| Cc1ccc(-n2nnc(C(=O)O)c2C)c(C)c1 | 14.2% |
| Cc1nnsc1C(=O)NCc1nn(C2CCCC2)c2c1CCCC2 | 49.4% |
| Cc1noc([C@@H]2C[C@H]3CN(CC4CCOCC4)C[C@H]3O2)n1 | -7.7% |
| CC(C)CC(NC(=O)OC(C)(C)C)C(N)=O (centres undefined) | 13.9% |
| CC(C)N1C(=O)CC(N2CCN(c3ccc(F)cc3)CC2)C1=O (centres undefined) | 14.3% |
| COc1cccc(C(CO)NC(=O)Cc2ccc(F)c(Br)c2)c1 (centres undefined) | 22.6% |
| Cc1csc(CNC(=O)N(C)Cc2ccncc2)n1 | -53.6835% |
| c1c(CN2CCCC2)nc2n1CCN(CC1CC1)C2 | -44.4% |
| O=C(NC1CCN(c2cccc(OC(F)(F)F)c2)C1=O)C1CCC1 (centres undefined) | 34.6% |
| CCOc1cccc(CNC(=O)c2cnn(CC)c2C(F)(F)F)c1 | -15.3% |
| CCOc1ccccc1OCCN(C)Cc1nccn1C | 20.5% |
| CN1CCC(c2cccc(CCC(=O)NCC(N)=O)n2)CC1 | -6.92% |
| CC(=O)c1ccc(N2CCC3(CCC(=O)N(C4CC4)C3)CC2)nc1 | -25.7% |
| CNC(=O)CCOC(=O)c1cccc(-n2ccc(C(F)(F)F)n2)c1 | 24.8% |
| CCN(C)Cc1cccc(CNC(=O)CSCc2ccccn2)c1 | 20.8% |
| CO[C@H]1CNC[C@@H]1NC(=O)CCc1nc(-c2ccccc2)no1 | 0.426% |
| CC(C)CN1C(=O)CC[C@H]2CN(C(=O)Cn3ccccc3=O)CC[C@H]21 | 45.8% |
| COc1cc(-c2nc(N)n[nH]2)cc(OC)c1OC | 20.4% |
| CN1CCN(c2ccc(NS(=O)(=O)c3ccc(Cl)s3)cc2C(=O)O)CC1 | -12.6% |
| Cc1nc(C2CN(Cc3scnc3C)CCO2)cc(N(C)C)n1 (centres undefined) | 68.9% |

| SMILES | INHIBITION |
| --- | --- |
| Cc1cc(C(=O)N2CCCN(c3nccs3)CC2)c(C)n1C(C)C | -26.3% |
| Cc1nnc(NC(=O)NCc2ccc(N3CCNC(=O)C3)cc2)s1 | 14.7% |
| COCCCC1CCN([C@@H]2c3ccccc3C3(CCNCC3)[C@H]2O)CC1 | 17.5% |
| COc1ccc(OC)c(CN(C)c2ncc(S(N)(=O)=O)s2)c1 | -54.4% |
| CC(C)(N)C(=O)N1CCC(c2nccnc2Oc2cccc(F)c2)CC1 | 56% |
| NC(=O)c1cn[nH]c1C1CCCN1C(=O)c1ccccc1 (centres undefined) | 6.26% |
| CN1CCCN(c2ccc(F)cc2CNC(=O)c2ccsc2)CC1 | 79.7% |
| O=C(NCC1CC1)N1CCN(Cc2ccc3c(c2)OCCO3)CC1 | 13.9% |
| Cc1cc(C)n(-c2ccc(C(C)NS(N)(=O)=O)cc2)n1 (centres undefined) | 37.1% |
| Cc1nn(C)c(Cl)c1C1CCCN1CC(=O)NC1CCCC1 (centres undefined) | 53% |
| Cc1ccccc1[C@@H]1CN(Cc2c(C)noc2C)C[C@H]1C(=O)O | 2.25% |
| Cc1ccc(CN(CCCn2ccnc2)Cc2cnc(N(C)C)nc2)s1 | -16.5% |
| O=C1[C@@H]2CN(C3CCOCC3)C[C@H]2CCN1CC1CC1 | 3.81% |
| CN(C)c1nccnc1C1CCN(C(=O)C2(C)CCCCN2C)CC1 (centres undefined) | 28.6% |
| O=C1CCC2(CCC(NCc3ccc4c(c3)OCO4)CC2)N1 (centres undefined) | 30.9% |
| NC(=O)N1CCC2(CC1)CN(c1ccsc1)C(=O)CO2 | 54.6% |
| COc1ccc(Cl)cc1NC(=O)CN1CCc2nc(NC(C)=O)sc2C1 | 30.2% |
| CC1(C)CNC(=O)c2nc(CCN3CCC(O)CC3)[nH]c2C1 | 53.3% |
| COCCC(=O)N1CC2(CCN(Cc3ccccc3Cl)CC2)C1 | 69.5% |
| Cc1nc(CSCCC(=O)NCc2ccc(-n3cncn3)nc2)cs1 | 16.8% |
| CC(C)COc1ccccc1CN(C)C(=O)c1cc(=O)[nH]c(=O)[nH]1 | 10.6% |
| O=C(c1nnn(-c2ccccc2)n1)N(CCO)CCO | -7.77% |

| SMILES | INHIBITION |
| --- | --- |
| O=C(CCn1cncn1)NCC1CCCC1 | 63.8% |
| CC(=O)N1CCO[C@@H]2CN(C(=O)c3ccccc3)CC[C@@H]2C1 | 12.1% |
| CCC(CC#N)n1ccc(C(F)(F)F)n1 (centres undefined) | 21.9% |
| CC(=O)N1CCC(Cc2cnc(C(=O)N3CCCC3)cn2)C1 (centres undefined) | 7.52% |
| CC(C)c1cc(C(=O)N2C[C@@H]3CC[C@H]2CN(Cc2cccnc2)C3)no1 | 2.02% |
| O=C(c1coc(COc2ccccc2F)n1)N1CCC[C@H]1CO | 2.611% |
| CC(NCc1ccco1)c1nnc2n1CCCC2 (centres undefined) | 52.9% |
| COc1ccc2c(c1)OC1(CCN(Cc3ccc(C)cc3)CC1)CC2=O | 31.2% |
| Cc1ccc2c(n1)N(CCN(C)C)CCN(C(=O)c1cccs1)C2 | 74.2% |
| CCNC(=O)C1CCCN(c2ccc3ccc(F)cc3n2)C1 (centres undefined) | 20.8% |
| COc1ccccc1N1CCN(C(=O)Cn2nc(C)c(Cl)c2C)CC1 | -29.2% |
| CC(=O)N1N=C(c2ccco2)OC1C(=O)N(C)CCc1ccccc1 (centres undefined) | 24.3% |
| Cc1nnc([C@]23COC[C@H]2CN(Cc2cccs2)C3)o1 | 27.5% |
| COCCN1CCO[C@@H]2CN(C(=O)NCc3ccccc3)CC[C@@H]2C1 | 7.24% |
| CCN(CC)C(=O)CCc1nc(-c2cnn3c(C)cc(C)nc23)no1 | 57.7% |
| CCCN1CCC(CC(=O)NCCc2nc(C)cc(C)n2)CC1 | -37.2% |
| Cc1ccc(CNC(=O)c2cc(CN3CCC(O)CC3)on2)s1 | 13.7% |
| Cc1cc(CN2CC[C@H]3C(=O)N(c4ccccc4)CCO[C@H]3C2)no1 | -33.5% |
| O=C1CC(NCc2cnc(C3CCCCC3)nc2)CN1c1ccccc1 (centres undefined) | 56.5% |
| Cc1nocc1C(=O)N1CCCC2(CCN(c3cnn(C)c3)C2=O)C1 (centres undefined) | 38.5% |
| O=C(NCCc1cccs1)[C@]12COC[C@H]1CN(C1CCOCC1)C2 | 61.1% |
| CCCc1noc(C(C)N2CC(n3cccn3)C2)n1 (centres undefined) | 8.77% |

| SMILES | INHIBITION |
| --- | --- |
| O=C(CN1CCCC1c1nc(Cc2ccc(F)cc2)no1)NC1CC1 (centres undefined) | 62% |
| CC(C)c1nc2n(n1)CC(Nc1ncnc3c1CCC3)CC2 (centres undefined) | 48% |
| OCc1csc(N2CCCC(CO)(Cc3cccc(Cl)c3)C2)n1 (centres undefined) | -14.9% |
| O=C(c1ccc(NCc2cccc(F)c2)cc1)N1CCC(CO)CC1 | -92.5% |
| CCn1cc(NC(=O)NCc2ccc(CN3CCOCC3)cc2)cn1 | 30.2% |
| CN(C)C(=O)COC1COC2(CCN(CC3CC3)CC2)C1 (centres undefined) | 37.6% |
| CC(=O)NC[C@]1(O)CCN(C(=O)c2ccc(F)c(Cl)c2)C[C@H]1O | 18.9% |
| CCCS(=O)(=O)NCc1cccnc1Oc1ccc(C)c(F)c1F | 50.3% |
| CC(C)c1csc(C2CCCN(C(=O)c3ncccn3)C2)n1 (centres undefined) | 31.9% |
| CCc1nn(C)c(Cl)c1CN1CCCC2(CC1)CN(C)C(=O)O2 (centres undefined) | 53.4% |
| C[C@@H]1CN(S(=O)(=O)c2ccc(F)cc2Cl)C[C@]1(C)O | 5.94% |
| Cn1cc(C[C@H]2[C@@H](O)CCN2C(=O)c2ccc[nH]2)cn1 | 4.27% |
| O=C(C1CC1)N1CCc2c(ncnc2NCCc2nc3c(s2)CCC3)C1 | 52.2% |
| Cc1cc(C(=O)Nc2nc3c(s2)CN(S(=O)(=O)C2CC2)CC3)c(C)o1 | -59.6% |
| Cc1noc(C)c1CN(C)CCC(=O)N1CCc2sccc2C1 | 0.932% |
| O=C(CN1CCc2c(ncn2C2CC2)C1)NC1CCN(C2CC2)CC1 | 39.2% |
| Cc1ccsc1C(O)CNC(=O)Cc1ccc(F)cc1 (centres undefined) | 56% |
| O=C(Nc1ccc(CC(=O)N2CCSCC2)cc1)NC1CCCC1 | 33.2% |
| Cc1ccc2nc(CNc3ccccc3C(=O)NC3CC3)cn2c1 | 7.38% |
| CN1CCC(Oc2ccc(NC(=O)c3ccccc3Br)cc2)CC1 | 51.8% |
| CCN(C)C(=O)CCC(=O)c1cccs1 | 40.2% |
| CN(C)CCCNC(=O)c1ccccc1NC(=O)c1cc(Cl)ccc1Cl | 27.6% |

| SMILES | INHIBITION |
| --- | --- |
| COc1coc(CN2CCCC(CCc3ccccc3C)C2)cc1=O (centres undefined) | 46.4% |
| c1ccc(Cn2cc(CNCC3CNc4ccnn4C3)cn2)cc1 (centres undefined) | 9.54% |
| Cc1nc2cc(F)ccc2cc1C(=O)N1CCN(CC(C)O)CC1 (centres undefined) | -11.5% |
| Cc1cccc(S(=O)(=O)N2C[C@@H]3C[C@H](C(=O)N(C)C)[C@H](C2)O3)c1 | 42.3% |
| COc1ccc(COCC(O)CNC(=O)c2ccc(C)c(F)c2)cc1 (centres undefined) | 52.3% |
| O=C(NCC1CCC1)c1cccc(CN2CCS(=O)(=O)CC2)c1 | 33.4% |
| COCC(=O)N1CC[C@]2(O)CCN(C(=O)CCc3ccsc3)C[C@@H]2C1 | 26.9% |
| NC(=O)c1ccc(CNC2CC2)cc1 | -30.1% |
| COc1ccc(CN(C)C(=O)Cc2c(C)nn(C)c2C)cc1F | 73.6% |
| CCN(C(=O)CCCOC)C(c1ccc(Cl)cc1)c1ccccn1 (centres undefined) | 31% |
| CC(C)(CN)NS(=O)(=O)c1c(F)cccc1F | -4.62% |
| Cc1ncc2c(n1)CN(C(C(N)=O)c1ccc(F)cc1)CC2 (centres undefined) | 58.5% |
| Cc1csc(C(Cc2ccsc2)NC(=O)CN(C)Cc2cccnc2)n1 (centres undefined) | 42.6% |
| O=C(CCn1cncn1)NCC(c1ccco1)N1CCCCC1 (centres undefined) | 3.73% |
| O=C(c1cc2c([nH]c1=O)CCC2)N1CCCC1c1ccccc1 (centres undefined) | -19.7% |
| Cc1ncsc1C(=O)NC1CCN(CCC(N)=O)CC1 | 24% |
| CCc1noc(C2CCCCN2C(=O)c2cc(C)on2)n1 (centres undefined) | 22.6% |
| O=C(NC1CCC(O)CC1)c1ccc2nc(-c3ccc(F)cc3)cn2c1 (centres undefined) | 35.5% |
| COCC(=O)NCc1cc(=O)n2c(n1)CN(Cc1ccncc1)CCC2 | 22.2% |
| Cc1noc(CN2CCCC(Cn3nc(C)nc3C)C2)n1 (centres undefined) | 27.8% |
| CCN1CCC2(CCC1=O)CN(C1CCOCC1)CCN2C (centres undefined) | -10.9% |
